Holding throughout (test): glycan array binding signal (z-score within array); higher = stronger binding
Common to all, as to settings: glycan notation: IUPAC condensed, linker removed; mutation: D325A

Assay [1] has as its target Fuc(a1-2)Gal(b1-3)GalNAc(b1-4)[Neu5Ac(a2-3)]Gal(b1-4)Glc. A digest of the protocol: (§1)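 Glycan array data were curated from 3228 arrays in the Consortium for Functional Glycomics database and kept only where the protein sequence was available. Glycan names were converted to IUPAC-condensed notation, and columns mapping to the same glycan were averaged. The binding signal is a within-array Z-score, averaged across arrays of the same protein sequence at different concentrations or buffers and across linkers. Negative Z-scores can be read as non-binding.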

For the next assay, the target named is Fuc(a1-2)Gal(b1-3)GlcNAc. A digest of the protocol: as §1
Assay [2] concerns the target Fuc(a1-2)Gal(b1-4)GlcNAc(b1-3)Gal(b1-4)GlcNAc. The method, boiled down: as §1
For assay [3], the target named is Fuc(a1-2)[Gal(a1-3)]Gal(b1-4)Glc. A digest of the protocol:
as §1

The target in assay [4] is Fuc(a1-2)[GalNAc(b1-3)]Gal. A digest of the protocol: as §1
Assay [5] deals with Fuc(a1-3)[Gal3S(b1-4)]Glc6S. The method, boiled down:
as §1

Assay [6] has as its target Fuc(a1-3)[Gal3S(b1-4)]GlcNAc. The method, boiled down:
as §1

A further assay addresses Gal(a1-3)GalNAc. The method, boiled down: as §1
For assay [7], the target named is Gal(b1-3)GlcNAc(b1-3)Gal(b1-4)GlcNAc. A digest of the protocol: as §1
In assay [8] the target is Gal(b1-4)GlcNAc(b1-2)Man(a1-3)[Gal(b1-4)GlcNAc(b1-2)Man(a1-6)]Man(b1-4)GlcNAc(b1-4)GlcNAc. A digest of the protocol:
as §1

Assay [9] has as its target Gal(b1-4)GlcNAc(b1-3)Gal(b1-3)GlcNAc. A digest of the protocol: as §1
In the next assay the target is Gal3S(b1-3)GalNAc. A digest of the protocol:
as §1

In the next assay the target is Gal4S6S(b1-4)GlcNAc. A digest of the protocol:
as §1

The next assay deals with GlcA(b1-6)Gal. The method, boiled down:
as §1

Assay [10] addresses GlcNAc(b1-4)Gal(b1-4)GlcNAc. A digest of the protocol: as §1
Assay [11] has as its target Man(a1-2)Man(a1-2)Man(a1-3)Man. A digest of the protocol:
as §1

Assay [12] has as its target Man(a1-2)Man(a1-3)[Man(a1-2)Man(a1-6)]Man(a1-6)[Man(a1-2)Man(a1-2)Man(a1-3)]Man. The method, boiled down:
as §1

Assay [13] deals with Man(a1-2)Man(a1-6)[Man(a1-3)]Man(a1-6)[Man(a1-2)Man(a1-2)Man(a1-3)]Man. A digest of the protocol: as §1
Assay [14] deals with Man(a1-3)[Man(a1-6)]Man(a1-6)[Man(a1-2)Man(a1-3)]Man(b1-4)GlcNAc(b1-4)GlcNAc. The method, boiled down:
as §1

Assay [15] deals with Man(a1-3)[Man(a1-6)]Man(a1-6)[Man(a1-3)]Man. A digest of the protocol:
as §1

Assay [16] deals with Neu5Gc(a2-3)Gal(b1-4)[Fuc(a1-3)]GlcNAc. A digest of the protocol:
as §1

Only a selection was taken, and the strongest signals are over-represented in it overall.

B1: Surfactant Protein D (Human); Neck + Carbohydrate Recognition Domain (NCRD) (Homo sapiens) (protein)
chain: MLLFLLSALVLLTQPLGYLEAEMKTYSHRTMPSACTLVMCSSVESGLPGRDRDGREGPRGEKGDPGLPGAAGQAGMPGQAGPVGPKGDNGSVGEPGPKGDTGPSGPPGPPGVPGPAGREGALGKQGNIGPQGKPGPKGEAGPKGEVGAPGMQGSAGARGLAGPKGERGVPGERGVPGNTGAAGSAGAMGPQGSPGARGPPGLKGDKGIPGDKGAKGESGLPDVASLRQQVEALQGQVQHLQAAFSQYKKVELFPNGQSVGEKIFKTAQFVKPFTEAQLLCTQAGGQLASPRSAAENAALQQLVVAKNEAAFLSMTDSKTEGKFTYPTGESLVYSNWAPGEPNDAGGSEDCVEIFTNGKWNDRACGEKRLVVCEF
Take B1: the “glycan array binding signal (z-score)” value in assay [1] was -0.163; with Fuc(a1-2)Gal(b1-3)GlcNAc, -0.276; in assay [2] it was -0.226; in assay [3], -0.272; in assay [4], -0.268; in assay [5], -0.246. In addition, the “glycan array binding signal (z-score)” value in assay [6] is -0.269; with Gal(a1-3)GalNAc, -0.164; in assay [7], -0.267; in assay [8] it was -0.273; in assay [9], -0.269; with Gal3S(b1-3)GalNAc it was -0.274. The “glycan array binding signal (z-score)” value with Gal4S6S(b1-4)GlcNAc is -0.275; in the assay with GlcA(b1-6)Gal it was -0.26; in assay [10], -0.128; in assay [11], 5.67; in [12] it was 5.16; in [13], 4.8. Further, the “glycan array binding signal (z-score)” value in assay [14] is 4.71; in assay [15], 4.73; in assay [16], -0.27.

The values above are taken from the supplement of paper PMC8728848.
